Sampled rows, rich in hits. Any-hit rate of the full collection: about 18%.
DT40 TDP1 CPT = qHTS for Inhibitors of human tyrosyl-DNA phosphodiesterase 1 (TDP1): qHTS in cells in presence of CPT. chicken DT40 Tdp1-/-;hTDP1 cells + 20 nM CPT, ATP luminescence, 48 h. Potency, µM (top dose mostly 46.2 µM), inactives show at the highest dose activity change, negative = growth inhibition, hits mostly inhibitors. 420,000 compounds, 12% hits; further: potency means the concentration at half of the fitted maximal effect; nearly all actives have a fitted effect of over 55% in size
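Cell growth measured by CellTiter-Glo luminescence after a minimum 48 h, 37 C compound exposure with 20 nM CPT in Tdp1-knockout DT40 cells stably expressing hTDP1, seeded 400/well; qHTS titration format.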
CtBP-E1A inh = qHTS Assay for Inhibitors of the CtBP/E1A Interaction; CtBP / adenovirus E1A interaction (AlphaScreen); AlphaScreen GST-E1A/His-CtBP binding, 1536-well; active compounds read low; activity change, % (test concentration not listed); 340,000 compounds, 0.49% hits; AID 651724, 2012; in the data active means activity change below about -65%; inconclusive means mostly about -30% to -63%
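In 5 uL wells, 23 nL compound meets equimolar GST-E1A and His-CtBP (5X stock 125 nM each) for 2 h, 37 °C. Beads (5X, 50 ug/mL) then 1 h, 37 °C, dark.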
DT40 TDP1 no CPT = qHTS for Inhibitors of human tyrosyl-DNA phosphodiesterase 1 (TDP1): qHTS in cells in absence of CPT; 420,000 compounds, 15% hits; DT40 Tdp1-/- hTDP1 cells, no CPT, ATP luminescence, 48 h; Potency, µM (highest dose often 46.2 µM), for the others: at the top dose activity change, negative = growth inhibition, hits mostly inhibitors; AID 686978, 2013; further: potency means the concentration at half of the fitted maximal effect; nearly all actives have a fitted effect of over 55% in size
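Chicken DT40 Tdp1-/- cells complemented with human TDP1, screened without camptothecin (DMSO vehicle only), 400 cells/well. Compounds pin-transferred, cells incubated at 37 °C for at least 48 hr. Growth read as ATP-dependent luminescence (CellTiter-Glo, 30 min at RT).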
TDP1 inh = qHTS Assay for Inhibitors of Tyrosyl-DNA Phosphodiesterase (TDP1); Tyrosyl-DNA phosphodiesterase 1 (Homo sapiens), Q9NUW8; recombinant TDP1, AlphaScreen DNA substrate cleavage; Potency, µM (highest dose often 130 µM), without a hit: at the top dose activity change, negative = inhibition, usual class: inhibitors; 350,000 compounds, 0.28% hits; AID 485290, 2010; further: potency means the concentration at half of the fitted maximal effect; nearly all actives have a fitted effect of over 40% in size
Target sequence (Q9NUW8 whole entry, looked up): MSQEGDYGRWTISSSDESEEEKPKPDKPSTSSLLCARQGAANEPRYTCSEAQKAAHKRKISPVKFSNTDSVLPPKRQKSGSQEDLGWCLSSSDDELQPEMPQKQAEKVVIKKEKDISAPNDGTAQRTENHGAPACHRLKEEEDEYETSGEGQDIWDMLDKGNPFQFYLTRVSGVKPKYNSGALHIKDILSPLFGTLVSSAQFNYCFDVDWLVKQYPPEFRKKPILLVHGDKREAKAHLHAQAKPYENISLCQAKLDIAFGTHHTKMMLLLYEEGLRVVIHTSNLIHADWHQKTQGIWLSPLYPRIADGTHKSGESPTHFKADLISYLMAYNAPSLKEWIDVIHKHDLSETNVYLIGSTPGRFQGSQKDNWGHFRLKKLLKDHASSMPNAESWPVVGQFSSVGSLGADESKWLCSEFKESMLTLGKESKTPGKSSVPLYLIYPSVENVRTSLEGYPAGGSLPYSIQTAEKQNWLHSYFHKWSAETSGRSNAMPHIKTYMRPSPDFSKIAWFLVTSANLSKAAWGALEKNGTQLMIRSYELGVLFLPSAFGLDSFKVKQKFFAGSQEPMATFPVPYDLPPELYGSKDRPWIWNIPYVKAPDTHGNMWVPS
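AlphaScreen read-out: signal falls as enzyme removes the 3' tyrosine-FITC from a 5'-biotinylated DNA oligo (15 nM, 5 min, RT). Enzyme was E. coli-made recombinant Tdp1 at 1 nM, exposed to compound for 15 min beforehand; beads 10 ug/ml, 10 min.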
IL1B secr inh = qHTS for Inhibitors of Inflammasome Signaling: IL-1-beta AlphaLISA Primary Screen; THP-1 LPS/ATP IL-1B secretion, AlphaLISA, 16 h; active compounds read low; activity change, % at 57.5 µM; 360,000 compounds, 4.7% hits; AID 743279, 2014; in the data active means activity change below about -50%; inconclusive means mostly about -30% to -49%
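THP-1 cells pretreated 1 hr with compounds (up to 57.5 uM final), then stimulated with LPS (250 ng/mL final) plus ATP (1.25 mM final); secreted IL-1B measured by AlphaLISA after 16 hr, decreased signal indicating inhibition.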
Six1-Eya2 blk = qHTS Assay for Inhibitors of the Six1/Eya2 Interaction; Homeobox protein SIX1 (Homo sapiens) + Protein phosphatase EYA2 (Homo sapiens), …; AlphaScreen GST-Six1/His-Eya2 binding, biochemical; active compounds read low; activity change, % (no concentration beside the values); 360,000 compounds, 0.56% hits; in the data active means activity change below about -65%; inconclusive means mostly about -30% to -63%
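Compounds are tested against tagged Six1 and Eya2 proteins bridged by glutathione donor and nickel acceptor beads; after a one-hour incubation at 37 °C without light, AlphaScreen emission is recorded.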
Active calls of the source: *; ? = inconclusive; nt = no result shown; [ ] = another dose, or the depositor's remark. Unless noted, the call rests on the fitted dose curve; in most records, active means well fitted curve in the direction sought with a large enough effect; inconclusive means small, poorly fitted or top-dose-only effect, or another doubt; inactive means no such curve, though single readings can be large; an effect the other way counts as inactive or inconclusive. On the % scale 0 is the no-effect control and ±100 the full control effect.

SMILES	DT40 TDP1 CPT	CtBP-E1A inh	DT40 TDP1 no CPT	TDP1 inh	IL1B secr inh	Six1-Eya2 blk
CCc1nn(C(CC)C(=O)NCC(C)c2ccccc2)c(=O)c2cc3occc3n12 (stereo not given)	?	4	-27%	nt	?	-1
Cn1cc(S(=O)(=O)N2CCCC2)cc1C(=O)NCc1ccc(Cl)cc1	?	3	?	nt	-11	6
O=C(C1CCC(Cn2c(=O)c3sccc3n(Cc3ccc(F)cc3)c2=O)CC1)N1CCOCC1 (stereo not given)	23µM*	nt	18µM*	7%	nt	nt
COC(=O)N1CCN(c2ccc(Cl)c(Cl)c2)CC1	?	7	?	-1%	-7	3
Cc1cccn2cc(CSc3nnc(Nc4ccc(C(C)C)cc4)s3)nc12	?	-1	?	6%	-20	-6
Cc1cc(N2CCN(C)CC2)nc2ccc(NC(=S)N3CCN(c4cccc(Cl)c4)CC3)cc12	1.8µM*	3	2.6µM*	7%	19	9
O=C(C1COc2ccccc2O1)N1CCN(c2nc3c(F)cc(F)cc3s2)CC1 (stereo not given)	21µM*	0	15µM*	-1%	-23	-7
Cc1ccc(C(=O)NC2c3ccccc3-c3ccccc32)cc1	2.9µM*	4	3.7µM*	0%	14	2
Cc1cccc(Cn2c(CNS(=O)(=O)c3ccc(C(C)C)cc3)nc3cccnc32)c1	?	nt	15µM*	-2%	nt	nt
CCCSc1nnc2c(n1)OC(CC)N(C(C)=O)c1ccccc1-2 (stereo not given)	-18%	nt	-21%	nt	nt	nt
Cc1ccccc1C(=O)N1CCC(c2nc3ccccc3s2)CC1	?	nt	?	-2%	nt	nt
Cc1ccc(NC(=O)C2=CC=CN3CCS(=O)(=O)N=C23)cc1	-14%	2	10%	2%	20	-2
CCOc1c(Br)cc(C(=O)Nc2cccc(S(=O)(=O)N3CCOCC3)c2)cc1OC	?	-10	23µM*	nt	-20	-20
CC1(C(=O)NS(=O)(=O)c2ccc(C#N)cc2)CCN1C(=O)C1(c2ccc(Cl)cc2)CCC1 (stereo not given)	18µM*	4	-30%	nt	26	5
CC1(C)CC(=O)CC(=O)/C1=N\Nc1c(Cl)cc(Cl)cc1Cl	?	-18	18µM*	3%	43	-16
O=c1oc(=S)oc2c1[C@H](c1ccc(Cl)cc1)O[C@H](C1CCCC1)C2	?	5	23µM*	nt	28	1
O=C(c1ccc(Br)o1)N1CCN(Cc2ccccc2Cl)CC1	?	-1	?	nt	-20	-9
COc1ccccc1CNC(=O)CC(c1ccc(C)cc1)N1Cc2ccccc2C1=O (stereo not given)	?	nt	?	6%	nt	nt
Cc1cc(N2C(=O)C(O)=C(C(=O)c3cc4ccccc4o3)C2c2cccs2)no1 (stereo not given)	-16%	-8	?	7%	-7	-12
CN1CC2=Cc3ccccc3OC23Oc2ccccc2C=C3C1	?	-2	?	7%	-117*	-5
COc1ccc(C(=O)NCc2ccccc2)cc1Br	-10%	-1	-11%	4%	-7	-11
O=C(COc1ccccc1)NCc1ccc2c(c1)CCN2C(=O)c1ccccc1	12µM*	nt	6.5µM*	7%	nt	nt
COc1c2ccoc2nc2c(OC)c(OC[C@H](O)C(C)(C)O)ccc12	nt	nt	nt	17%[21 µM]	nt	nt
Cc1ccc(C)c(S(=O)(=O)N2CCN(c3nc(-c4cccnc4)nc4ccccc34)CC2)c1	8.2µM*	-12	6.5µM*	1%[56.1 µM]	0	-12
O=C(c1cnccn1)N1CCC2(CC1)CN(c1cccc(-c3ccccc3)c1)C2	18µM*	nt	?	nt	nt	nt
O=C(C[C@H]1C[C@H](C(=O)N2CCOCC2)[C@@]2(CCC3CCCC3)c3[nH]c4cc(-c5ccco5)ccc4c3CCN2C1=O)NCC12CC3CC(CC(C3)C1)C2	15µM*	-10	?	0%[56.1 µM]	?	-16
